“And” between values parts separate entries of the source, which are not always exact repeats. Equal entries are not always repeated. The whole screen tested about 5,500 compounds, of which about 2,000 (36%) were called active. Inconclusive results (about 18%) are left out. Cut-off read from the data, not from the text of the source: active = normalized growth mostly below about 0.91 (no sharp cut-off); inconclusive = no clear call, values can overlap the other calls; inactive = mostly above about 0.92. The list shows a part of the results.
Assay: chemical genetic growth profiling, strain panel (AID 1159580);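 note: tested at 20 µM; growth read once vehicle control cultures reached saturation at 30 °C; 1 = growth at the plate median or of vehicle wells; lower values mean less growth of the strain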
Conditions: S. cerevisiae deletion strains, growth OD

Measured: normalized growth

Cc1cc(-c2ccccc2)nnc1NCCN1CCOCC1
inactive: locus YAL013W, strain DEP1, hits give low values 1 | locus YAL021C, strain ccr4, hits give low values 0.985 | locus YAL026C, strain drs2, hits give low values 0.991 | locus YAL030W, strain snc1, hits give low values 0.986 | locus YBL061C, strain skt5, hits give low values 0.991 | locus YBR009C, strain hhf1, hits give low values 0.989 | locus YBR021W, strain FUR4, hits give low values 0.999 | locus YBR023C, strain chs3, hits give low values 0.989 | locus YBR171W, strain sec66, hits give low values 0.977 | locus YBR229C, strain ROT2, hits give low values 1.01 | locus YBR231C, strain swc5, hits give low values 0.989 | locus YBR279W, strain paf1, hits give low values 0.986 | locus YCL011C, strain gbp2, hits give low values 0.983 | locus YCL016C, strain dcc1, hits give low values 0.984 | locus YCL029C, strain bik1, hits give low values 0.964 | locus YCL061C, strain MRC1, hits give low values 0.985 | locus YCL069W, strain vba3, hits give low values 0.988 | locus YCR088W, strain abp1, hits give low values 0.99 | locus YDL005C, strain med2, hits give low values 0.99 | locus YDL035C, strain GPR1, hits give low values 1.03 | locus YDL040C, strain nat1, hits give low values 0.992 | locus YDL074C, strain BRE1, hits give low values 0.986 | locus YDL101C, strain DUN1, hits give low values 0.995 | locus YDL134C, strain PPH21, hits give low values 1.01 | locus YDL185W, strain tfp1, hits give low values 0.941 | locus YDL192W, strain arf1, hits give low values 0.974 | locus YDR001C, strain nth1, hits give low values 0.99 | locus YDR069C, strain doa4, hits give low values 1 | locus YDR101C, strain arx1, hits give low values 0.977 | locus YDR137W, strain rgp1, hits give low values 0.991 | locus YDR150W, strain NUM1, hits give low values 0.992 | locus YDR159W, strain sac3, hits give low values 1.01 | locus YDR162C, strain NBP2, hits give low values 1.01 | locus YDR195W, strain ref2 0.974 | locus YDR297W, strain sur2, hits give low values 0.997 | locus YDR318W, strain mcm21, hits give low values 0.98 | locus YDR334W, strain swr1, hits give low values 0.983 | locus YDR335W, strain msn5, hits give low values 0.986 | locus YDR388W, hits give low values 0.986 | locus YDR392W, strain spt3, hits give low values 0.924 | locus YDR502C, strain sam2, hits give low values 1 | locus YEL003W, strain gim4, hits give low values 0.998 | locus YEL037C, strain rad23, hits give low values 0.994 | locus YEL061C, strain CIN8 (second series), hits give low values 0.991 | locus YEL061C, strain CIN8, hits give low values 0.997 | locus YER015W, strain faa2, hits give low values 0.997 | locus YER016W, strain bim1, hits give low values 1 | locus YER110C, hits give low values 0.982 | locus YER111C, strain swi4, hits give low values 0.985 | locus YER155C, strain BEM2 (second series), hits give low values 1 | locus YER155C, strain BEM2, hits give low values 1 | locus YER167W, strain BCK2, hits give low values 1 | locus YFR010W, strain ubp6, hits give low values 0.992 | locus YGL078C, strain dbp3, hits give low values 0.991 | locus YGL086W, strain mad1, hits give low values 1.01 | locus YGL167C, strain pmr1, hits give low values 0.991 | locus YGL173C, strain kem1, hits give low values 0.983 | locus YGL227W, strain vid30, hits give low values 0.987 | locus YGL240W, strain doc1, hits give low values 0.974 | locus YGL248W, strain PDE1, hits give low values 1.02 | locus YGL253W, strain hxk2, hits give low values 0.987 | locus YGR078C, strain PAC10, hits give low values 1 | locus YGR135W, strain pre9, hits give low values 0.993 | locus YGR229C, strain SMI1, hits give low values 1.03 | locus YGR252W, strain gcn5, hits give low values 1.13 | locus YHR013C, strain ard1, hits give low values 0.983 | locus YHR027C, strain rpn1, hits give low values 0.987 | locus YHR030C, strain SLT2, hits give low values 1 and 0.966 | locus YHR079C, strain IRE1 (second series), hits give low values 0.972 | locus YHR079C, strain IRE1, hits give low values 0.961 | locus YHR094C, strain hxt1, hits give low values 0.969 | locus YHR129C, strain ARP1, hits give low values 0.996 | locus YHR142W, strain chs7, hits give low values 0.981 | locus YHR200W, strain rpn10, hits give low values 0.97 | locus YIL066C, strain RNR3, hits give low values 1.01 | locus YIL073C, strain SPO22, hits give low values 0.953 | locus YIL125W, strain kgd1, hits give low values 0.977 | locus YIR030C, strain dcg1, hits give low values 0.979 | locus YJL092W, strain hpr5, hits give low values 0.988 | locus YJL095W, strain BCK1 (second series), hits give low values 0.99 | locus YJL095W, strain BCK1, hits give low values 0.976 and 0.961 | locus YJL115W, strain asf1, hits give low values 0.991 | locus YJL129C, strain trk1, hits give low values 0.968 | locus YJL134W, strain LCB3, hits give low values 1.01 | locus YJL154C, strain vps35, hits give low values 1 | locus YJL164C, strain tpk1, hits give low values 0.987 | locus YJL166W, strain qcr8, hits give low values 0.993 | locus YJL168C, strain set2, hits give low values 0.973 | locus YJL187C, strain SWE1 (second series), hits give low values 0.997 | locus YJL187C, strain SWE1, hits give low values 0.986 | locus YJR043C, strain POL32, hits give low values 0.99 | locus YJR066W, strain TOR1, hits give low values 0.918
